Columns and labels:
Assay in all cases: DAPPL (digital affinity profiling via proximity ligation, sequencing); 10 mM Tris-HCl pH 7.5, 50 mM NaCl, 1 mM DTT, 4% glycerol, room temperature, 30 min; GST-TFs on glutathione beads, 16-mer random dsDNA library, 0.1% formaldehyde crosslink after washing; high values mean tight binding
FLI1 = biological target: T1, FLI1 (Homo sapiens, UniProt Q01543 1-452); details: protein: recombinant; tags: N-terminal GST; dsDNA, one strand shown
T1 sequence: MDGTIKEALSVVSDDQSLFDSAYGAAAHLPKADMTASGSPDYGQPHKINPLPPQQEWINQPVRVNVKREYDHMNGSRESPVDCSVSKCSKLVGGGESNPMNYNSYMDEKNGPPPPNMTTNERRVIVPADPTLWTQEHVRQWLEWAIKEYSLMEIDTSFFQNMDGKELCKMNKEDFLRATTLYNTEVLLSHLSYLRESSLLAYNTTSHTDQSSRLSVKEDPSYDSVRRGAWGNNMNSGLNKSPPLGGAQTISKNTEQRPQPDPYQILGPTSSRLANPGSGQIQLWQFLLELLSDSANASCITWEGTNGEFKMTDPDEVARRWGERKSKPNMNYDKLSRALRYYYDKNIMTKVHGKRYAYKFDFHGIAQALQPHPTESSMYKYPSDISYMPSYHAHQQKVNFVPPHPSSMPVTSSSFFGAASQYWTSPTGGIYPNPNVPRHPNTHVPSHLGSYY
Method in brief: (§1)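 The binding signal reported is, for every hexamer, its read frequency for a factor over its read frequency for the tag-only sample. Reads came from pools of yeast-expressed, GST-fused human transcription factors on glutathione beads, barcoded with DNA and mixed with that sample, which were incubated with 200 nmole of a random double-stranded 16-mer DNA library in Tris/NaCl/DTT/glycerol buffer at room temperature for 30 min. After washing, the pools were crosslinked with 0.1% formaldehyde, proximity-ligated with BsaI/T4 ligase for 1 h at 37 °C, PCR-amplified and sequenced on an Illumina NextSeq500.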

ELK1 = biological target: T2, ELK1 (Homo sapiens, UniProt P19419 1-428); details: protein: recombinant; tags: N-terminal GST; dsDNA, one strand shown
T2 sequence: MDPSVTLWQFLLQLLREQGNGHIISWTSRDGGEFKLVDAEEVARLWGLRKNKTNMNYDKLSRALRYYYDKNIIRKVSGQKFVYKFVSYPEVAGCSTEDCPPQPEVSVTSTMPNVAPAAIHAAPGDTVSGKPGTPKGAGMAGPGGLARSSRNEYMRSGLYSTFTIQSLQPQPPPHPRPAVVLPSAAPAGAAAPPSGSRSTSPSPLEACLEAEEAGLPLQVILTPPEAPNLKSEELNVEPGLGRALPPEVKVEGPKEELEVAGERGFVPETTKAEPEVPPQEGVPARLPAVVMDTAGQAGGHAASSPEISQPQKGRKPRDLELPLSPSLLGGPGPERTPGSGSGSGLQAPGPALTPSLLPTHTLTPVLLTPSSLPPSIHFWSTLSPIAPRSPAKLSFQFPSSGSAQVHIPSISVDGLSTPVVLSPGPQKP
Method in brief: as §1

GABPA = biological target: T3, GABPA (Homo sapiens, UniProt Q06546 1-454); details: protein: recombinant; tags: N-terminal GST; dsDNA, one strand shown
T3 sequence: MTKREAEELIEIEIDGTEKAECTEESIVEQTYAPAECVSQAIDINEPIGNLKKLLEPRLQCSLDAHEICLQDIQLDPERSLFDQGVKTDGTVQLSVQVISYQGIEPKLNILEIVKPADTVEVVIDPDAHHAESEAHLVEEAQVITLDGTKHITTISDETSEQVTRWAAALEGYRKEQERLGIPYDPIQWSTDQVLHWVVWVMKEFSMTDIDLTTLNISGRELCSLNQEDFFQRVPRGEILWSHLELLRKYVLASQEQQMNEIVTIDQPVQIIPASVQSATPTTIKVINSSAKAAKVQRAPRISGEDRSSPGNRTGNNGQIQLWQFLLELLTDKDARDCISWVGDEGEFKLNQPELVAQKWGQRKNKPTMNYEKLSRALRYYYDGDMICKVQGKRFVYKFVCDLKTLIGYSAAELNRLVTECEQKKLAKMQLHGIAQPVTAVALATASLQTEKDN
Method in brief: as §1

ERG = biological target: T4, ERG (Homo sapiens, UniProt P11308 1-479); details: protein: recombinant; tags: N-terminal GST; dsDNA, one strand shown
T4 sequence: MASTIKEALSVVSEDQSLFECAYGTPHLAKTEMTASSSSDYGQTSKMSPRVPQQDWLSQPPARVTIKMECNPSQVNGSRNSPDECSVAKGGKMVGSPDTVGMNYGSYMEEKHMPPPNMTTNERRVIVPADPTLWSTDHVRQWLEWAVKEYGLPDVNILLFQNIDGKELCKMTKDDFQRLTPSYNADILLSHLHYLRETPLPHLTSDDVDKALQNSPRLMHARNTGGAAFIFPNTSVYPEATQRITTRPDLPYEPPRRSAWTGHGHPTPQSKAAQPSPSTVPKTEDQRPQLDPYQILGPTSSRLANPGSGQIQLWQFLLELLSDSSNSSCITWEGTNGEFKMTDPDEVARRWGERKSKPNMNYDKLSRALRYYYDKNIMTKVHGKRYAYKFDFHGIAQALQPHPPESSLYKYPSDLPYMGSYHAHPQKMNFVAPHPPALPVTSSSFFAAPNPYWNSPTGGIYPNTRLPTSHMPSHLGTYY
Method in brief: as §1

ELF1 = ELF1 (Homo sapiens, UniProt P32519 1-619); details: protein: recombinant; tags: N-terminal GST; dsDNA, one strand shown
Method in brief: as §1

EHF = biological target: T5, EHF (Homo sapiens, UniProt Q9NZC4 1-300); details: protein: recombinant; tags: N-terminal GST; dsDNA, one strand shown
T5 sequence: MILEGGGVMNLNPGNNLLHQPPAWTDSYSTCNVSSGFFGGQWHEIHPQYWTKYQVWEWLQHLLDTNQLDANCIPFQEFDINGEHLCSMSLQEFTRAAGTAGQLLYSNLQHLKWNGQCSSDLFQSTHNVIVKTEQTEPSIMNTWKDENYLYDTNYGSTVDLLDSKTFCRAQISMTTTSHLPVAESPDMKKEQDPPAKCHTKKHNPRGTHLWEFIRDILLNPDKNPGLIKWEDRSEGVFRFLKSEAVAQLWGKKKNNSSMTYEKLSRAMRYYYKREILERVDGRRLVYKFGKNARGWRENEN
Method in brief: as §1

SPI1 = SPI1 (Homo sapiens, UniProt P17947 1-270); details: protein: recombinant; tags: N-terminal GST; dsDNA, one strand shown
Method in brief: as §1

SPIB = SPIB (Homo sapiens, UniProt Q01892 1-262); details: protein: recombinant; tags: N-terminal GST; dsDNA, one strand shown
Method in brief: as §1

ELK3 = biological target: T6, ELK3 (Homo sapiens, UniProt P41970 1-407); details: protein: recombinant; tags: N-terminal GST; dsDNA, one strand shown
T6 sequence: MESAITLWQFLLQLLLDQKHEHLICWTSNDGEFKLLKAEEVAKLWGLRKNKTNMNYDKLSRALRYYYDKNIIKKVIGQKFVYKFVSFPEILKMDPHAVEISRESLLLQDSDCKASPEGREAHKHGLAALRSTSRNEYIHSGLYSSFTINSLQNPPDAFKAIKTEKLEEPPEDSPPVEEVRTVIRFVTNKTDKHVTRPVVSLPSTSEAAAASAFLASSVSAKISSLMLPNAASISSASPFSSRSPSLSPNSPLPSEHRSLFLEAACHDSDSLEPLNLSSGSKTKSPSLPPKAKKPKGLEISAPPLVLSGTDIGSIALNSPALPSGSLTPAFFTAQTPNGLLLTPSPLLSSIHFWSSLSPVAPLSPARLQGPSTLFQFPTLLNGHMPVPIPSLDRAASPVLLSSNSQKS
Method in brief: as §1

FEV = biological target: T7, FEV (Homo sapiens, UniProt Q99581 1-238); details: protein: recombinant; tags: N-terminal GST; dsDNA, one strand shown
T7 sequence: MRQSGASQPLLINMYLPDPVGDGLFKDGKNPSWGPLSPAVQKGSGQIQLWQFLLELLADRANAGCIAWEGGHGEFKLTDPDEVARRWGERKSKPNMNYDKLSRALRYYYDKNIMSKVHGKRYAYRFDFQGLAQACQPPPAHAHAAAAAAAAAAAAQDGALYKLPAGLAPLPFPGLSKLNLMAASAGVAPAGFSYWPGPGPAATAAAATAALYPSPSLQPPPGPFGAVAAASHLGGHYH
Method in brief: as §1

ETV5 = ETV5 (Homo sapiens, UniProt P41161 1-510); details: protein: recombinant; tags: N-terminal GST; dsDNA, one strand shown
Method in brief: as §1

HSF1 = HSF1 (Homo sapiens, UniProt Q00613 1-529); details: protein: recombinant; tags: N-terminal GST; chain copies: 3; dsDNA, one strand shown
Method in brief: as §1

SPIC = biological target: T8, SPIC (Homo sapiens, UniProt Q8N5J4 1-248); details: protein: recombinant; tags: N-terminal GST; dsDNA, one strand shown
T8 sequence: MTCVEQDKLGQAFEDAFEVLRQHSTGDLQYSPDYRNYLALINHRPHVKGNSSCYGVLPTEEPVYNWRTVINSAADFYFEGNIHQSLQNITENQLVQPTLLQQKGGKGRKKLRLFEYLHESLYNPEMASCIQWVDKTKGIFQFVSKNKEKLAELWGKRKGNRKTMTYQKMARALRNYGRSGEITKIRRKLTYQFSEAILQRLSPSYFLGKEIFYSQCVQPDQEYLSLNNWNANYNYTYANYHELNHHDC
Method in brief: as §1

ELF4 = ELF4 (Homo sapiens, UniProt Q99607 1-663); details: protein: recombinant; tags: N-terminal GST; dsDNA, one strand shown
Method in brief: as §1

ELK4 = biological target: T9, ELK4 (Homo sapiens, UniProt P28324-2 1-405); details: protein: recombinant; tags: N-terminal GST; dsDNA, one strand shown
T9 sequence: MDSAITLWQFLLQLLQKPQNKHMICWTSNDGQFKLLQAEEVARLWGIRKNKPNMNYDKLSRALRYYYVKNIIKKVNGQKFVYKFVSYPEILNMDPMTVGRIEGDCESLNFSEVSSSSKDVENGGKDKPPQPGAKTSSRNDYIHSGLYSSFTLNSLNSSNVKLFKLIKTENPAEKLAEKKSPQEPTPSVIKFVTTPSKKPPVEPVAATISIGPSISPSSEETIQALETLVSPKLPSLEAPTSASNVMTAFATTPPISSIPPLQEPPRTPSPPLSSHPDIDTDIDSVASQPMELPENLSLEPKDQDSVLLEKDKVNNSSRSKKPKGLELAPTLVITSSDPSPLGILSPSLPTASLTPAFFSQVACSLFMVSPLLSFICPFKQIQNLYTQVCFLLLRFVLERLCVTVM
Method in brief: as §1

ELF3 = biological target: T10, ELF3 (Homo sapiens, UniProt P78545 1-371); details: protein: recombinant; tags: N-terminal GST; dsDNA, one strand shown
T10 sequence: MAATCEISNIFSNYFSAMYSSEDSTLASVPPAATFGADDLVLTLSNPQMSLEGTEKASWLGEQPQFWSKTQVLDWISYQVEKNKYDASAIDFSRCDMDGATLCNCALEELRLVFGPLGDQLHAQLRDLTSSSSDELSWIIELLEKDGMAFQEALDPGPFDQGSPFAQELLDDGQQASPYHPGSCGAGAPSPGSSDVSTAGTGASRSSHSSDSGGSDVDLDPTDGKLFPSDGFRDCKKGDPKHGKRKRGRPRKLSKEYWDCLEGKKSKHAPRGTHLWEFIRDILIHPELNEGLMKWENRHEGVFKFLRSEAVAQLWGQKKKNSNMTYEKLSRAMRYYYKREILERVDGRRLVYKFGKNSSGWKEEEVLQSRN
Method in brief: as §1

CRX = CRX (Homo sapiens, UniProt O43186 1-299); details: protein: recombinant; tags: N-terminal GST; dsDNA, one strand shown
Method in brief: as §1

ETV1 = ETV1 (Homo sapiens, UniProt P50549 1-477); details: protein: recombinant; tags: N-terminal GST; dsDNA, one strand shown
Method in brief: as §1

ETV1, sequence (P50549 whole entry): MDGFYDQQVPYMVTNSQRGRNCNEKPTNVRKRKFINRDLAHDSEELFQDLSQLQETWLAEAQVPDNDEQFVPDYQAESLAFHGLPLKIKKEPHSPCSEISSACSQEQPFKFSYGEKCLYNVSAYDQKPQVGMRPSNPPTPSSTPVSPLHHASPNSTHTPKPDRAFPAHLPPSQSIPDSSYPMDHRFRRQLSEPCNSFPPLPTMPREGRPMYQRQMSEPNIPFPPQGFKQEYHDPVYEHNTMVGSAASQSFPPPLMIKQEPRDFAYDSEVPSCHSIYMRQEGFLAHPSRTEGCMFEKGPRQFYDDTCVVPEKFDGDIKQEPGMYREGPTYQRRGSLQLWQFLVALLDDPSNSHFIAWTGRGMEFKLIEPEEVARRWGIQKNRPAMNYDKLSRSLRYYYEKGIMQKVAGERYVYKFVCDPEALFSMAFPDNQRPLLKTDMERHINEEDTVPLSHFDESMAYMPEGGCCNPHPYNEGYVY
CRX, sequence (O43186 whole entry): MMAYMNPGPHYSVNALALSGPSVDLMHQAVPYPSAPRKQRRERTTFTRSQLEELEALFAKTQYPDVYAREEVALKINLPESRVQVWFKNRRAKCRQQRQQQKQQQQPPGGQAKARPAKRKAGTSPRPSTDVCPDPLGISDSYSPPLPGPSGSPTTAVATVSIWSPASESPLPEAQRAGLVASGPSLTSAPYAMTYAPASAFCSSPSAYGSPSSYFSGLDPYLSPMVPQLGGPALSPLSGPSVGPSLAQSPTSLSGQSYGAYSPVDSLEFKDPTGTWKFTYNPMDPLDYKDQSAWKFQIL
ELF4, sequence (Q99607 whole entry): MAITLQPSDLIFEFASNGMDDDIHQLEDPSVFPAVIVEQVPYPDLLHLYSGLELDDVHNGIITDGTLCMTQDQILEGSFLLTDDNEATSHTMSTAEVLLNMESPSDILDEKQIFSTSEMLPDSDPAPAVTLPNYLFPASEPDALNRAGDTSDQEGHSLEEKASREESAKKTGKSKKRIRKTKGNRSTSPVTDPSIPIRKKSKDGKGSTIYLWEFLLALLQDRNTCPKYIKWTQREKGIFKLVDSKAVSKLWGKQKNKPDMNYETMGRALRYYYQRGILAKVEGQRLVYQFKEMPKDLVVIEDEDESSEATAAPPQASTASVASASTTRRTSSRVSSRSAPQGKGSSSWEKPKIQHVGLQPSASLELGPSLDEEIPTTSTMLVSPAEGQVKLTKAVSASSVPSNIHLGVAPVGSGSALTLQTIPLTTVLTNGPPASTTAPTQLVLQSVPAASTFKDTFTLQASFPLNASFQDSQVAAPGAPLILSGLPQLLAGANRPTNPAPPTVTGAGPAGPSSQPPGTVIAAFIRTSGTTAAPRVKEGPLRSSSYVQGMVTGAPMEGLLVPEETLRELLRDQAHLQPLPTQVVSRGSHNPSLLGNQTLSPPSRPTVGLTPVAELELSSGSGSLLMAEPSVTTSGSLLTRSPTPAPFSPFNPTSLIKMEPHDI
SPIB, sequence (Q01892 whole entry): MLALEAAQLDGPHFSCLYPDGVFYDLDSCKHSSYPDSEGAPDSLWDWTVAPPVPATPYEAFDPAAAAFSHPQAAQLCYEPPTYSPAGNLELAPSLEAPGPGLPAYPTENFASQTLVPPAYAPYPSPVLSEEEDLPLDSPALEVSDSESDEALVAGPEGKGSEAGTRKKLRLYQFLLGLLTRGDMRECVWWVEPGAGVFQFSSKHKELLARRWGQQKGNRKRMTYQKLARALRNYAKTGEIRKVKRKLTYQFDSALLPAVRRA
HSF1, sequence (Q00613 whole entry): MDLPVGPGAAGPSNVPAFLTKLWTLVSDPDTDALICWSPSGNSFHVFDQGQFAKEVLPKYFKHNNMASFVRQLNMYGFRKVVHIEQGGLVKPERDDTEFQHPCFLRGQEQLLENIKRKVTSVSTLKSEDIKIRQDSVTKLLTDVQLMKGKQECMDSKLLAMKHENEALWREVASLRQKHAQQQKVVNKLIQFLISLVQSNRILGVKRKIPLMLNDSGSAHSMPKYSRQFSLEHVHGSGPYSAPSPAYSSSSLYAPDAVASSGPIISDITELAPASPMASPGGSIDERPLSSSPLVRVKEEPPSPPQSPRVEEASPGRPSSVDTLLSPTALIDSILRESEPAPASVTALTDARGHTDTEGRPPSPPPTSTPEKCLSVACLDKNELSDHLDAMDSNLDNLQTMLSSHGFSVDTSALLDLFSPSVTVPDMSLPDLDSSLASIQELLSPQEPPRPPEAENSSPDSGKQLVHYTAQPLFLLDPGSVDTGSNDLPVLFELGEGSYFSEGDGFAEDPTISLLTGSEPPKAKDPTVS
ELF1, sequence (P32519 whole entry): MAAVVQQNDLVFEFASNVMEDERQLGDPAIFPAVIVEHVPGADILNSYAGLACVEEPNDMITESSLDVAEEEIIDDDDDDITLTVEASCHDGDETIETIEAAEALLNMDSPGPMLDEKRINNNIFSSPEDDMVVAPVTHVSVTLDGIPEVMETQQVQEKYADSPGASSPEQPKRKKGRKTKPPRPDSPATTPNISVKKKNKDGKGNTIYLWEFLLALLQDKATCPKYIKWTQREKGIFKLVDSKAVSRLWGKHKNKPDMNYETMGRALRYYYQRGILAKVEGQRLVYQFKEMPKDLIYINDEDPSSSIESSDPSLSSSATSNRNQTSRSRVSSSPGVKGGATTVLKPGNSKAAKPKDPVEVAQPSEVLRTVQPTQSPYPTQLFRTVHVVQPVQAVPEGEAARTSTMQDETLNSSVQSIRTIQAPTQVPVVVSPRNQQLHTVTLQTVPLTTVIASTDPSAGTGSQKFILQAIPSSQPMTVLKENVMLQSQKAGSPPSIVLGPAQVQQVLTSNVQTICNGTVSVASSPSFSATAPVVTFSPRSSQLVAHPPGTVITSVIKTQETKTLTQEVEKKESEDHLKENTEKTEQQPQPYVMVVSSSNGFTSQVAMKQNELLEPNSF
ETV5, sequence (P41161 whole entry): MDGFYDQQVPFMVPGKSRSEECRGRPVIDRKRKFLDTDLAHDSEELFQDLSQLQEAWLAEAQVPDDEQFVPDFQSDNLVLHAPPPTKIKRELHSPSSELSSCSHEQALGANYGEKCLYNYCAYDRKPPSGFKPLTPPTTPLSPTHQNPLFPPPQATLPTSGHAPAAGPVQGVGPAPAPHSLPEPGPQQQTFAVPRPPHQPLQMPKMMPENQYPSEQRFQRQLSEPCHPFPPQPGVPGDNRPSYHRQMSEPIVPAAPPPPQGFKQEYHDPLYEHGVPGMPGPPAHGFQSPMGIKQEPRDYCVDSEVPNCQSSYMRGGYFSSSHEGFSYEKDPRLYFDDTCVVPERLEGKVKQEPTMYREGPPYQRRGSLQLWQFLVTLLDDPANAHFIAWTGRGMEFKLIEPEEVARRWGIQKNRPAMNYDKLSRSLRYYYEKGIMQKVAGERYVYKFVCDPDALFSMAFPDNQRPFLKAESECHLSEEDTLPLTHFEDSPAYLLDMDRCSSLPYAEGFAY

Q: How did the binding signal (FLI1) turn out when AAGCGC was run?
A: 1.2 fold enrichment (6-mer frequency, TF over GST control)

Q: And the binding signal (ELK1)?
A: 1.11 fold enrichment (6-mer frequency, TF over GST control)

Q: And the binding signal (GABPA)?
A: 1.12 fold enrichment (6-mer frequency, TF over GST control)

Q: And the binding signal (ERG)?
A: 1.13 fold enrichment (6-mer frequency, TF over GST control)

Q: And the binding signal (ELF1)?
A: 1.15 fold enrichment (6-mer frequency, TF over GST control)

Q: What about the binding signal (EHF) of the same sequence?
A: 1.19 fold enrichment (6-mer frequency, TF over GST control)

Q: What about the binding signal (SPI1) of the same sequence?
A: 1.07 fold enrichment (6-mer frequency, TF over GST control)

Q: What about the binding signal (SPIB) of the same sequence?
A: 1.23 fold enrichment (6-mer frequency, TF over GST control)

Q: And the binding signal (ELK3)?
A: 1.19 fold enrichment (6-mer frequency, TF over GST control)

Q: What about the binding signal (FEV) of the same sequence?
A: 1.14 fold enrichment (6-mer frequency, TF over GST control)

Q: What about the binding signal (ETV5) of the same sequence?
A: 1.09 fold enrichment (6-mer frequency, TF over GST control)

Q: And the binding signal (HSF1)?
A: 1.08 fold enrichment (6-mer frequency, TF over GST control)

Q: What about the binding signal (SPIC) of the same sequence?
A: 1.14 fold enrichment (6-mer frequency, TF over GST control)

Q: What about the binding signal (ELF4) of the same sequence?
A: 1.12 fold enrichment (6-mer frequency, TF over GST control)

Q: And the binding signal (ELK4)?
A: 1.2 fold enrichment (6-mer frequency, TF over GST control)

Q: What about the binding signal (ELF3) of the same sequence?
A: 1.16 fold enrichment (6-mer frequency, TF over GST control)

Q: What about the binding signal (CRX) of the same sequence?
A: 1.27 fold enrichment (6-mer frequency, TF over GST control)

Q: And the binding signal (ETV1)?
A: 1.09 fold enrichment (6-mer frequency, TF over GST control)

Source: publication PMC7862700, “An all-to-all approach to the identification of sequence-specific readers for epigenetic DNA modifications on cytosine”
